G9a block = qHTS Assay for Inhibitors of Histone Lysine Methyltransferase G9a; G9a H3K9 monomethylation, AlphaScreen, 2 h; Potency, µM (titrated, usually from 102 µM), without a hit: top-dose activity, negative = inhibition, most hits filed as inhibitors; actives 8.8% (n = 350,000); AID 504332, 2011; also: % is scaled to controls: 0 for no effect and ±100 for the full control effect; nearly all actives have a fitted effect of over 75% in size
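AlphaScreen read-out: biotin-H3K9 peptide (500 nM) methylation by 20 nM enzyme with 20 uM SAM, 2 h at room temperature after 15 min compound preincubation; anti-monomethyl H3K9 antibody plus donor/acceptor beads, 10 min dark.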
HP1b chromo inh = HTS for Inhibitors of HP1-beta Chromodomain Interactions with Methylated Histone Tails; actives 0.56% (n = 390,000); AlphaScreen HP1-beta / biotin-H3K9me3 peptide binding; AID 540317, 2011; Potency, µM (top dose mostly 114 µM), for the others: at the highest dose activity change, negative = inhibition, hits mostly inhibitors; also: nearly all actives have a fitted effect of over 70% in size
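AlphaScreen: HP1-beta (50 nM) preformed 30 min with biotin-H3(1-18)K9me3 peptide (50 nM) in PBS pH 7.4, 0.01% Tween-20. Compound added for 30 min at RT, then streptavidin donor/nickel chelate acceptor beads (10 ug/mL) for 30 min.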
JMJD2A Tudor inh = qHTS Assay for Inhibitors of JMJD2A-Tudor Domain; AlphaScreen JMJD2A-Tudor / H3K4me3 peptide binding; Potency, µM (doses to about 114 µM), without a hit: at the top dose activity change, negative = inhibition, hits mostly inhibitors; actives 4.4% (n = 390,000); Lysine-specific demethylase 4A (Homo sapiens), O75164; also: % is scaled to controls: 0 for no effect and ±100 for the full control effect; nearly all actives have a fitted effect of over 50% in size
BAZ2B block = qHTS Assay for Inhibitors of BAZ2B. Potency, µM (titrated, usually from 114 µM), for inactives: at the top dose activity change, negative = inhibition, actives largely listed as inhibitors. actives 4.4% (n = 360,000). AID 504333, 2011. AlphaScreen BAZ2B-H3K14Ac peptide displacement; also: % is scaled to controls: 0 for no effect and ±100 for the full control effect; nearly all actives have a fitted effect of over 60% in size
Target sequence (Q9UIF8 whole entry, looked up): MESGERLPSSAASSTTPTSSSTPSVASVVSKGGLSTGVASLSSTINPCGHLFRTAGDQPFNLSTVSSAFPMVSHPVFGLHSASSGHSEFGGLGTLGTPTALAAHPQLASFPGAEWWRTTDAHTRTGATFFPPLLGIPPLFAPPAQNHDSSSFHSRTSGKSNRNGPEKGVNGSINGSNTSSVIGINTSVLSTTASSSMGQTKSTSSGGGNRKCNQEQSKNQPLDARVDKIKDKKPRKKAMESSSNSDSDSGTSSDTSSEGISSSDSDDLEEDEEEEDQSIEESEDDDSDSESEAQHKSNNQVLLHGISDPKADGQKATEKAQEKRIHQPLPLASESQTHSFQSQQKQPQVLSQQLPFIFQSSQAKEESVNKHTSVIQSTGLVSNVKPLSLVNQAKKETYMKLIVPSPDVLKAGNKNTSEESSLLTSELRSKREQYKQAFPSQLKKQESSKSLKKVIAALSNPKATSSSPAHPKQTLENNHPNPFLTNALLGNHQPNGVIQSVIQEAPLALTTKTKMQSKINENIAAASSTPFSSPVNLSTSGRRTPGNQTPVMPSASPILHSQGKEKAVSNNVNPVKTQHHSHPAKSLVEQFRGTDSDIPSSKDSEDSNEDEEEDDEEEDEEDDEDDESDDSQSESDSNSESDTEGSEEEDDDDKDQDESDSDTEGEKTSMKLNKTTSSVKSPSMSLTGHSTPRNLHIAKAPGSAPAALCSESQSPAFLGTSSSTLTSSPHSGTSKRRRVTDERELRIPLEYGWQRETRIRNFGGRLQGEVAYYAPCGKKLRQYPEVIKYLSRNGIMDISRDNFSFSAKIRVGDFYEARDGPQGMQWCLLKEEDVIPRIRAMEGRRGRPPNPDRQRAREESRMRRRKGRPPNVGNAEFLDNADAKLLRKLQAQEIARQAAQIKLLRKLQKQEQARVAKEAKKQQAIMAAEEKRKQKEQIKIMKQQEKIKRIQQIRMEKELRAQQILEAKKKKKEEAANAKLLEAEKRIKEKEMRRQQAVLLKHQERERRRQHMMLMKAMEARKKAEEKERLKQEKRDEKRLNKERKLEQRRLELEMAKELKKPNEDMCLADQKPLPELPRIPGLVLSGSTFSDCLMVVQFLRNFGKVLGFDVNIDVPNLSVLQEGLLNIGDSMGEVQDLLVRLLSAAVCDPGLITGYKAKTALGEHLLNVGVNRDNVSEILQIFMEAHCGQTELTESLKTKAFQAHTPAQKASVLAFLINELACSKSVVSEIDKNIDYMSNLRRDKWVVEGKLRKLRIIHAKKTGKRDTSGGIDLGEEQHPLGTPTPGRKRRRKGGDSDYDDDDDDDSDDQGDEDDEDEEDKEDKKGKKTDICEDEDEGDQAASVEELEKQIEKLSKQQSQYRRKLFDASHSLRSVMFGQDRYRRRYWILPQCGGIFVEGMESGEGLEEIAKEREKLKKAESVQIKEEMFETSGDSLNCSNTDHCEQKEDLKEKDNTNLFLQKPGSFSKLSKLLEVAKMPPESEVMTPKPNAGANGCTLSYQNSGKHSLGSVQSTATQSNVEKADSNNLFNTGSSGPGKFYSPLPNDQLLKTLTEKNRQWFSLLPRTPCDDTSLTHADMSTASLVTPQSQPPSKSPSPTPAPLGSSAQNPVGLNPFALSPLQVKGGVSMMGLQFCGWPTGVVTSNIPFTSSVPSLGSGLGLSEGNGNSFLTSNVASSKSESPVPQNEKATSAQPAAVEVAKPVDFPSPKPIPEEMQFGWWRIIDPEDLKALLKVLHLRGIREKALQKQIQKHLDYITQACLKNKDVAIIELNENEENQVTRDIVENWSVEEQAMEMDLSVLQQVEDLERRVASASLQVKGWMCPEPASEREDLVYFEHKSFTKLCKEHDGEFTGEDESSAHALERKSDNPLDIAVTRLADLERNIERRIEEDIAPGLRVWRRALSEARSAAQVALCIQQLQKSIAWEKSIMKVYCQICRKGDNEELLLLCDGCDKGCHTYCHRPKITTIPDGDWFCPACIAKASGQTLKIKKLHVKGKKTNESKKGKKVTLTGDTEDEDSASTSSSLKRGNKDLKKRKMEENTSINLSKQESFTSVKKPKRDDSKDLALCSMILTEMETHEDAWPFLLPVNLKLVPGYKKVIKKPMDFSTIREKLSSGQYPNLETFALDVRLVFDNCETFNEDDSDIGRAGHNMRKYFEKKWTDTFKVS
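Compounds, titrated to a top concentration of 110 uM, were incubated 30 min at room temperature with preformed BAZ2B/acetyl-K14 H3 peptide complex (50 nM each). Proximity signal was measured by AlphaScreen after 20 min with beads.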
Sfp inh = qHTS Assay for Inhibitors of Bacillus subtilis Sfp phosphopantetheinyl transferase (PPTase); 4'-phosphopantetheinyl transferase ffp (Bacillus subtilis), Q9F4F7; Biochemical Sfp PPTase activity, qHTS; Potency, µM, inactives show largest response in the series, negative = inhibition, most hits filed as inhibitors; actives 3.5% (n = 310,000); AID 1490, 2009;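 also: the enzyme is Sfp with the accession as filed and its product quenches rhodamine fluorescence; 0% = enzyme reaction without inhibitor and -100% = no enzyme wells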
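With Hepes-Na pH 7.6 buffer containing 10 mM MgCl2, Sfp (15 nM) modified BHQ-2-YbbR (12.5 uM) using rhodamine-CoA (5 uM). Two reads 30 minutes apart at 525/598 nm yielded each well's rate.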
L3MBTL1 inh = qHTS Assay for the Inhibitors of L3MBTL1; actives 0.66% (n = 230,000); Potency, µM (highest dose often 57.1 µM), inactives show top-dose activity, negative = inhibition, most hits filed as inhibitors; AlphaScreen L3MBTL1–H3K9me1 peptide binding; also: % is scaled to controls: 0 for no effect and ±100 for the full control effect; nearly all actives have a fitted effect of over 60% in size
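Read-out is AlphaScreen signal from streptavidin donor and nickel chelate acceptor beads (10 ug/mL final each) bridging L3MBTL1 (50 nM) and biotinylated K9-monomethylated H3(1-15) peptide (75 nM), after 30 min compound exposure at room temperature.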
The depositor's hits bear a star; u = inconclusive; x = no result given; [ ] = another dose, or the depositor's remark. Shown are actives, neighbours in structure and some others; about 12% of the full set was active somewhere. Calls follow the shape of the dose curve; as a rule, active = well fitted curve in the direction sought with a large enough effect; inconclusive = small, poorly fitted or top-dose-only effect, or another doubt; inactive = no such curve, though single readings can be large; an effect the other way counts as inactive or inconclusive. Potency is read from the fitted curve at half-maximal effect.

SMILES | G9a block | HP1b chromo inh | JMJD2A Tudor inh | BAZ2B block | Sfp inh | L3MBTL1 inh
COc1ccc(N(CC(=O)Nc2cccc(Cl)c2C)S(=O)(=O)c2c(C)nn(C)c2C)cc1 | 3%[59 µM] | 43% | -5% | x | x | x
N=C1/C(=C\c2ccc(SCc3ccccc3)o2)C(=O)N=C2SC(CC(=O)N3CCOCC3)=NN12 | u | 6% | u | 45µM* | -21% | x
COC(=O)Cc1coc2cc(OC)ccc12 | -7%[2.33 µM] | 56% | -11% | 11% | x | -6%
CC(C)N1CCc2[nH]c(=S)[nH]c(=O)c2C1 | 40µM* | 1% | u | 16% | 45µM* | 44%
Cc1ccc(CN2CCN(Cc3ccc4cc(F)ccc4n3)CC2CCO)o1 (stereo not drawn) | 56µM* | 19%[57 µM] | -8% | -34% | -30% | -8%
CCCCNC(=O)CN1C(=O)c2c(c3ccccc3n2C)C1c1ccc(OC)cc1 (stereo not drawn) | -1%[59 µM] | 30% | 0% | -4% | x | x
CC(C)(C)c1ccc(C2Sc3ccccc3NC3=C2C(=O)c2ccccc23)cc1 (stereo not drawn) | 10µM* | u | 25µM* | 8.9µM* | x | x
Oc1cccc(CN2CCOCC2)c1O | x | 71µM* | 10µM* | x | x | x
Cc1ccc2nc(-c3ccccn3)c(Nc3ccc(F)cc3)n2c1 | 12%[59 µM] | 26% | u | 5.6µM* | x | x
CCN(c1ccccc1)S(=O)(=O)c1ccc2c(c1)N(C(C)=O)CCS2 | 2% | 45% | -4% | -16% | 3% | x
CCN(CC)CCn1c(=N)n(CCOc2ccccc2Cl)c2ccccc21 | u | -2% | -27% | u | x | x
O=C(NC1CCCc2ccccc21)c1ccc2c(c1)sc1nc(-c3ccccc3)cn12 (stereo not drawn) | -1%[59 µM] | 34% | -10% | -19% | x | x
CC(C)[C@H](NC(=O)c1ccccc1)C(=O)OCc1nnc(-c2ccccc2)o1 | -49% | u | 22µM* | x | 16% | x
Cn1cnc(C(=O)N2CCN(c3ccccc3)CC2)c1C(=O)N1CCN(c2ccccc2)CC1 | -46%[2.33 µM] | -17% | 28µM* | 56µM* | x | 2%
CC(C)C[C@@H](CNCC(=O)[C@H](Cc1ccccc1)NC(=O)c1[nH]cnc1C(=O)N[C@H](CN)CC(C)C)NC(=O)c1nc[nH]c1C(=O)N[C@@H](CC(=O)O)C(=O)O | x | 37% | 28µM* | x | x | x
COC(=O)/C=c1/s/c(=C(\C#N)C(=O)NCc2ccco2)n(-c2ccccc2)c1=O | 45µM* | 12% | -6% | -7% | -4% | -8%
CCCSc1nc2cc(C)c(C)cc2n1CC(C)O (stereo not drawn) | 11µM* | 18% | -10% | u | -28% | 3%
Oc1ccc(Cl)cc1CNc1cnc2ccccc2c1 | u | 31% | -25% | -11% | -1% | 0%
COc1ccccc1N1CCN(c2ncnc3sc(C(=O)NCC4CCCO4)c(C)c23)CC1 (stereo not drawn) | x | 17% | -30% | -29% | 13% | x
CN1C(=O)C2C3c4ccccc4C(c4ccccc43)[C@@H]2C1=O (stereo partly drawn) | -8% | 21% | -9% | 4% | 8% | x
COc1ccc(CN(CC(=O)NC2CCCC2)C(=O)c2csnn2)cc1 | -3%[59 µM] | -15% | -1% | 6% | 14% | x
CC(C(=O)Nc1ccc2c(c1)OCO2)N(C)CC(=O)Nc1ccc(Cl)cc1 (stereo not drawn) | x | u | 2.2µM* | x | x | x
CCc1ccc(NC(=O)c2sc3nc(C)c(C(=O)Nc4ccc(C)cc4C)c(-c4ccco4)c3c2N)cc1 | 12%[59 µM] | 2% | -19% | -13% | x | x
C=C(C)C(=O)Nc1cccc(C2=NOC3(C2)C[C@@H](C(N)=O)N(C(=O)C2(C)CC2)C3)c1 (stereo partly drawn) | u | 2.5µM* | 2.2µM* | 1.6µM* | 4% | x
N#CC(=C(O)CN1CCN(c2ccccc2F)CC1)c1nc(-c2ccccc2)cs1 | x | 3% | -23% | x | x | x
SMILES | G9a block | HP1b chromo inh | JMJD2A Tudor inh | BAZ2B block | Sfp inh | L3MBTL1 inh
Fc1cc(F)c(F)c(SCCc2ccncc2)c1F | u | u | 28µM* | -19% | u | x
COc1cccc(C(=O)N2CCOCC2)c1 | 0% | 28% | 5% | -8% | 12% | u
O=C(NC(CC(=O)N1CCCC(C(F)(F)F)C1)c1ccccc1)c1ccccc1Cl (stereo not drawn) | 14% | 23% | 4% | -7% | 4% | x
O=C(O)c1ccc([N+](=O)[O-])c(CS(=O)(=O)c2ccccc2)c1 | -4% | 27% | -12% | -1% | 15% | x
CCCCn1c(=O)nc2n(-c3ccc(Cl)cc3)c3ccccc3cc-2c1=O | 40µM* | 34% | 4% | 7% | -28% | 1%
O=C(CSc1nc2ccccc2s1)Nc1ccc2c(c1)oc1ccccc12 | -4%[59 µM] | 25% | -10% | 19% | -1% | 37%
CCc1ccccc1NC(=O)CC(NCc1ccccc1)C(=O)O (stereo not drawn) | 28µM* | 21% | u | -17%[57.1 µM] | -5% | x
COc1ccccc1N1CCN(/N=C/c2cccc(OC)c2O)CC1 | -3% | 8% | u | u | -8% | u
Cc1nnc(NC(=O)CSCc2cc(=O)c3ccc(C)c(C)c3[nH]2)s1 | -2%[59 µM] | 28%[57 µM] | -6% | 2% | x | x
COc1cc(NC(=S)N2CCN(c3ccccn3)CC2)c(OC)cc1Cl | 16µM* | -38% | u | -26% | 10% | -1%
O=C(CCNC(=O)c1ccccc1Cl)NCC1COc2ccccc2O1 (stereo not drawn) | u | 10% | -10% | -1% | x | 8%
OC1OC[C@H](O)[C@@H](O)[C@@H]1O (stereo partly drawn) | x | x | x | x | 1% | x
CCCNC(=O)Cn1cnc2sc(C(=O)NCCN(CC)CC)c(C)c2c1=O | 79µM* | 20% | 5% | 0% | 15% | 2%
CCCCC[C@H](O)/C=C/C=C/C=C/[C@H](O)C/C=C\CCCC(=O)O | x | x | x | x | 4% | x
Cc1ccc(C(O)(COC(=O)C(C)C)COC(=O)C(C)C)c(O)c1 | 22%[12.7 µM] | 15% | -14% | -5% | 79µM* | -23%
Cc1ccsc1CN1CCc2nc(N3CCN(c4ccccc4F)CC3)ncc2C1 | -4%[12.7 µM] | 33% | -10% | -19% | x | x
Cc1ccc(S(=O)(=O)N2CCCCC2)cc1NC(=O)CNC(C)c1ccc(Cl)c(Cl)c1 (stereo not drawn) | -17%[12.7 µM] | 65% | -11% | -17% | x | -8%

High-throughput results from PubChem.
